Changes are numbered by the printed parent chain.
Columns and labels:
Test in all cases: yeast three-hybrid, YBZ-1, SC-Leu-His + 0.5 mM 3-AT, 4 days
Details in all cases: tags: N-Gal4 AD-HA kept; label: inside an RPR1-promoter hybrid RNA with tandem MS2 sites; ssRNA
PUM1 PUF domain R6-CFF = target: T1, PUM1 PUF domain R6-CFF (Homo sapiens, UniProt Q14671 828-1176, N1043C;Y1044F;Q1047F)
T1 sequence: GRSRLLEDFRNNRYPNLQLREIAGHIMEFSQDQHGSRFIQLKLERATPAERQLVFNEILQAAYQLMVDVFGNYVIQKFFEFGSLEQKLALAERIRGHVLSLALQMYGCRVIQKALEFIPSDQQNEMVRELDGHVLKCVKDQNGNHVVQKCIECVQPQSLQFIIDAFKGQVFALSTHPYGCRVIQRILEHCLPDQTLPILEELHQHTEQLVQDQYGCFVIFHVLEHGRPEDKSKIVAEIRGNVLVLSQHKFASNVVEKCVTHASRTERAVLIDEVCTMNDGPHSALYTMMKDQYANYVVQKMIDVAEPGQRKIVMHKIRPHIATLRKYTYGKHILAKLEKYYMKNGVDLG
How it was run: (§1)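 Pumilio-1 PUF domain libraries, randomized at the three base-contacting residues of each repeat, were co-expressed with matching RNA elements from a centromeric plasmid in strain YBZ-1, which carries a LexA–MS2 coat fusion and a HIS3 reporter. Transformants grew for four days on SC-Leu (input) or on SC-Leu-His + 0.5 mM 3-AT (selection), and the repeat regions were PCR-amplified and Illumina-sequenced. The interaction score is the log change in variant frequency from input to selection. That logarithm is base 2, with a pseudocount of 1 where a variant was absent.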

PUM1 PUF domain R8-SHR = PUM1 PUF domain R8-SHR (Homo sapiens, UniProt Q14671 828-1176, N1122S;Y1123H;Q1126R)
How it was run: as §1

PUM1 PUF domain R2-NFP = PUM1 PUF domain R2-NFP (Homo sapiens, UniProt Q14671 828-1176, Y900F;Q903P)
How it was run: as §1

PUM1 PUF domain R5-SRT = PUM1 PUF domain R5-SRT (Homo sapiens, UniProt Q14671 828-1176, C1007S;Q1011T)
How it was run: as §1

PUM1 PUF domain R6-NYW = target: T2, PUM1 PUF domain R6-NYW (Homo sapiens, UniProt Q14671 828-1176, Q1047W)
T2 sequence: T1 sequence with C216N, F217Y, F220W
How it was run: as §1

PUM1 PUF domain R5-NSV = PUM1 PUF domain R5-NSV (Homo sapiens, UniProt Q14671 828-1176, C1007N;R1008S;Q1011V)
How it was run: as §1

PUM1 PUF domain R5-KLE = PUM1 PUF domain R5-KLE (Homo sapiens, UniProt Q14671 828-1176, C1007K;R1008L;Q1011E)
How it was run: as §1

PUM1 PUF domain R5-DCR = PUM1 PUF domain R5-DCR (Homo sapiens, UniProt Q14671 828-1176, C1007D;R1008C;Q1011R)
How it was run: as §1

PUM1 PUF domain R3-RAT = PUM1 PUF domain R3-RAT (Homo sapiens, UniProt Q14671 828-1176, C935R;R936A;Q939T)
How it was run: as §1

PUM1 PUF domain R1-KTS = PUM1 PUF domain R1-KTS (Homo sapiens, UniProt Q14671 828-1176, S863K;R864T;Q867S)
How it was run: as §1

GGCUAGAACUAGUGGAUCCCCCGGCGCCCGGCGGCUCGAGCCCGGGUAAGUGUAAAUAGUCUGCAUGCCGCCGGGCGCCAUGCCUGCAGGUCGACUCUAGAAAACAUG
binding signal (PUM1 PUF domain R6-CFF): 4.85 log2 enrichment (interaction score)
binding signal (PUM1 PUF domain R8-SHR): 4.08 log2 enrichment (interaction score)
binding signal (PUM1 PUF domain R2-NFP): 2.11 log2 enrichment (interaction score)
binding signal (PUM1 PUF domain R5-SRT): 3.34 log2 enrichment (interaction score)
binding signal (PUM1 PUF domain R6-NYW): 2.24 log2 enrichment (interaction score)

GGCUAGAACUAGUGGAUCCCCCGGCGCCCGGCGGCUCGAGCCCGGGUAAGUGUUAAUAGUCUGCAUGCCGCCGGGCGCCAUGCCUGCAGGUCGACUCUAGAAAACAUG
binding signal (PUM1 PUF domain R5-NSV): 2.21 log2 enrichment (interaction score)
binding signal (PUM1 PUF domain R5-KLE): 2.51 log2 enrichment (interaction score)

GGCUAGAACUAGUGGAUCCCCCGGCGCCCGGCGGCUCGAGCCCGGGUAAGUGUCAAUAGUCUGCAUGCCGCCGGGCGCCAUGCCUGCAGGUCGACUCUAGAAAACAUG
binding signal (PUM1 PUF domain R5-DCR): 2.94 log2 enrichment (interaction score)
binding signal (PUM1 PUF domain R5-KLE): 5.37 log2 enrichment (interaction score)

GGCUAGAACUAGUGGAUCCCCCGGCGCCCGGCGGCUCGAGCCCGGGUAAGCGUAAAUAGUCUGCAUGCCGCCGGGCGCCAUGCCUGCAGGUCGACUCUAGAAAACAUG
binding signal (PUM1 PUF domain R8-SHR): 3.61 log2 enrichment (interaction score)

GGCUAGAACUAGUGGAUCCCCCGGCGCCCGGCGGCUCGAGCCCGGGUAAGUGUAAUUAGUCUGCAUGCCGCCGGGCGCCAUGCCUGCAGGUCGACUCUAGAAAACAUG
binding signal (PUM1 PUF domain R3-RAT): 3.26 log2 enrichment (interaction score)

GGCUAGAACUAGUGGAUCCCCCGGCGCCCGGCGGCUCGAGCCCGGGUAAGUGUGAAUAGUCUGCAUGCCGCCGGGCGCCAUGCCUGCAGGUCGACUCUAGAAAACAUG
binding signal (PUM1 PUF domain R5-NSV): 0.18 log2 enrichment (interaction score)

GGCUAGAACUAGUGGAUCCCCCGGCGCCCGGCGGCUCGAGCCCGGGUAAGUGUAAAUCGUCUGCAUGCCGCCGGGCGCCAUGCCUGCAGGUCGACUCUAGAAAACAUG
binding signal (PUM1 PUF domain R1-KTS): 4.91 log2 enrichment (interaction score)
